Over roughly 33,000 sequences, “normalized occupancy” has its median near 0.075; the highest 2% begin near 0.095. For the sample, the highest values were picked, then their nearest neighbours and some sequences at random.
What follows are sequences tested against MaxL homodimer (Homo sapiens, UniProt P61244 1-160) (assay: universal protein-binding microarray (PBM); PBS-based mixture, 10 nM His-tagged protein dimer, 2% milk, 200 ng/uL BSA, 50 ng/uL salmon testes DNA, 0.02% TX-100; detection with Alexa 488 anti-His antibody;; high values mean tight binding). Conditions: protein: recombinant; tags: C-terminal His-tag (pET21a); chain copies: 2; dsDNA, one strand shown.
Sequence of MaxL homodimer (P61244 whole entry): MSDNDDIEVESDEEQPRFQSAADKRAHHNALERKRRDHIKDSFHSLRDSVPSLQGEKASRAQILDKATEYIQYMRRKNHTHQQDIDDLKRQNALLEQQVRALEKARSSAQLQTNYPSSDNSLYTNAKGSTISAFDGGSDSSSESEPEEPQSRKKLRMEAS
Procedure, shortened: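 Each 8-mer received a fluorescence intensity from GenePix 4400A scans of Agilent 4 x 44 K 'all 10-mer' universal arrays. Those arrays had been incubated with His-tagged protein dimer at 10 nM, and the bound protein was marked with a fluorophore-conjugated anti-His antibody at 10 ng/μL. Binding occupancy is the intensity scaled to that of the highest-ranked sequence word.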
Work on CTAATGTC yielded a binding signal of 0.0828 normalized occupancy.
With AACGAGGA the binding signal was 0.088 normalized occupancy.
Sequence AGCATAGG has a binding signal of 0.0718 normalized occupancy.
AAAAACCA gave a binding signal of 0.0806 normalized occupancy.
In the case of TACATGGA, the binding signal was 0.0848 normalized occupancy.
For ATGTAGTG, the binding signal was 0.0796 normalized occupancy.
Work on CTCTCCAC yielded a binding signal of 0.0859 normalized occupancy.
CCGCACGA gave a binding signal of 0.0824 normalized occupancy.
In the case of ACACATTA, the binding signal was 0.0926 normalized occupancy.
For AACATGCA, the binding signal was 0.0927 normalized occupancy.
In the case of ATATGGCG, the binding signal was 0.0846 normalized occupancy.
Sequence ACCGGTTA has a binding signal of 0.0751 normalized occupancy.
Work on ACGCATGA yielded a binding signal of 0.102 normalized occupancy.
Sequence CACCGTGC has a binding signal of 0.0868 normalized occupancy.
ACAGGTGA showed a binding signal of 0.084 normalized occupancy.
CAACACGA showed a binding signal of 0.0817 normalized occupancy.
CTCTATGA gave a binding signal of 0.0732 normalized occupancy.
GCACGCCC gave a binding signal of 0.0848 normalized occupancy.
ACGTGAAC gave a binding signal of 0.0842 normalized occupancy.
In the case of GAACACGC, the binding signal was 0.108 normalized occupancy.
In the case of CAACCGTC, the binding signal was 0.075 normalized occupancy.
For CCAGGTAA, the binding signal was 0.0729 normalized occupancy.
AGTGAAAG gave a binding signal of 0.0743 normalized occupancy.
CTTACAAC gave a binding signal of 0.0757 normalized occupancy.
Work on ACGCGCGC yielded a binding signal of 0.0821 normalized occupancy.
CACGCGTG gave a binding signal of 0.17 normalized occupancy.
Sequence CAAGTGGG has a binding signal of 0.0807 normalized occupancy.
Work on AACGATGA yielded a binding signal of 0.0771 normalized occupancy.
Work on ACACATAA yielded a binding signal of 0.082 normalized occupancy.
For AATGCGGG, the binding signal was 0.0799 normalized occupancy.
In the case of AGTCGCAA, the binding signal was 0.0744 normalized occupancy.
Sequence GGAGAGCA has a binding signal of 0.0742 normalized occupancy.
In the case of CCGCACGC, the binding signal was 0.0999 normalized occupancy.
For CTTATTAC, the binding signal was 0.0796 normalized occupancy.
For CCACGGGG, the binding signal was 0.097 normalized occupancy.
Sequence TATAAGAA has a binding signal of 0.0821 normalized occupancy.
In the case of ACCACGGG, the binding signal was 0.0834 normalized occupancy.
AATAACCC gave a binding signal of 0.0806 normalized occupancy.
For ACGTGCTC, the binding signal was 0.108 normalized occupancy.
ACATGACA was tested, and the binding signal was 0.089 normalized occupancy.
ACGCACGC showed a binding signal of 0.109 normalized occupancy.
In the case of CCATGCAG, the binding signal was 0.0965 normalized occupancy.
ACGCATTG showed a binding signal of 0.0891 normalized occupancy.
CCGAACAA was tested, and the binding signal was 0.0756 normalized occupancy.
CTGTGGAC gave a binding signal of 0.0726 normalized occupancy.
AACATACC gave a binding signal of 0.086 normalized occupancy.
AACAATAC was tested, and the binding signal was 0.076 normalized occupancy.
ACACAGAG gave a binding signal of 0.0759 normalized occupancy.
TAGATTGA was tested, and the binding signal was 0.0791 normalized occupancy.
Sequence GAACACGA has a binding signal of 0.0948 normalized occupancy.
ACTCATGC gave a binding signal of 0.0969 normalized occupancy.
With ATCGTGTG the binding signal was 0.0889 normalized occupancy.
Work on ACTTTGTG yielded a binding signal of 0.0718 normalized occupancy.
Work on AGAATGTC yielded a binding signal of 0.0744 normalized occupancy.
Work on AACCACTA yielded a binding signal of 0.0774 normalized occupancy.
GACGCTAC was tested, and the binding signal was 0.0742 normalized occupancy.
With AACAGCAT the binding signal was 0.087 normalized occupancy.
AACGTTGA was tested, and the binding signal was 0.0764 normalized occupancy.
With ACACCAGT the binding signal was 0.0764 normalized occupancy.
With ACATGGCG the binding signal was 0.098 normalized occupancy.
For AGCATATC, the binding signal was 0.0822 normalized occupancy.
For GTAACACA, the binding signal was 0.0828 normalized occupancy.
For AGCGTGCA, the binding signal was 0.108 normalized occupancy.
GGATGCTA gave a binding signal of 0.0763 normalized occupancy.
Work on ACACCACA yielded a binding signal of 0.083 normalized occupancy.
For AGCATGGA, the binding signal was 0.1 normalized occupancy.
ACGAACAG showed a binding signal of 0.0753 normalized occupancy.
In the case of CGAATAGA, the binding signal was 0.0736 normalized occupancy.
In the case of CTACTGTC, the binding signal was 0.0719 normalized occupancy.
In the case of CCGTGAGG, the binding signal was 0.0784 normalized occupancy.
Work on GCGCACGA yielded a binding signal of 0.093 normalized occupancy.
AAACGTTA gave a binding signal of 0.0739 normalized occupancy.
AGCTCCAA was tested, and the binding signal was 0.0722 normalized occupancy.
For ACGTCTAA, the binding signal was 0.0724 normalized occupancy.
Work on AGTCACGA yielded a binding signal of 0.0912 normalized occupancy.
Sequence GACGCGGC has a binding signal of 0.0758 normalized occupancy.
AAGCATTA gave a binding signal of 0.082 normalized occupancy.
Work on CGTGGGAC yielded a binding signal of 0.096 normalized occupancy.
AGCATGTC was tested, and the binding signal was 0.1 normalized occupancy.
With AACTCCAG the binding signal was 0.0726 normalized occupancy.
CATGTATC was tested, and the binding signal was 0.0975 normalized occupancy.
AATGCGGA was tested, and the binding signal was 0.0802 normalized occupancy.
For CAGCGGTA, the binding signal was 0.0751 normalized occupancy.
For GCGCACTA, the binding signal was 0.0726 normalized occupancy.
With CGGCATCA the binding signal was 0.0791 normalized occupancy.
GTCCTCAC gave a binding signal of 0.0765 normalized occupancy.
In the case of CCCACACA, the binding signal was 0.0838 normalized occupancy.
CCACACGC was tested, and the binding signal was 0.0953 normalized occupancy.
CTACGTGC showed a binding signal of 0.0865 normalized occupancy.
With ACACACGA the binding signal was 0.0911 normalized occupancy.
Sequence CCTGTGCG has a binding signal of 0.0733 normalized occupancy.
CATGCTCA showed a binding signal of 0.099 normalized occupancy.
CCATAGCC was tested, and the binding signal was 0.0762 normalized occupancy.
AACATATA gave a binding signal of 0.0841 normalized occupancy.
CTGGACGA gave a binding signal of 0.0734 normalized occupancy.
ACACAGTC gave a binding signal of 0.0783 normalized occupancy.
ACCACGCT gave a binding signal of 0.123 normalized occupancy.
GGCATTAC was tested, and the binding signal was 0.0758 normalized occupancy.
ATACATGG was tested, and the binding signal was 0.0876 normalized occupancy.
With GTGGGGCA the binding signal was 0.0781 normalized occupancy.
CATCATGG showed a binding signal of 0.0895 normalized occupancy.
GCATCACA gave a binding signal of 0.0871 normalized occupancy.
In the case of ACGTGACA, the binding signal was 0.108 normalized occupancy.
ACAACATA showed a binding signal of 0.0833 normalized occupancy.
AGCGCATG was tested, and the binding signal was 0.109 normalized occupancy.
ATAAGCTG was tested, and the binding signal was 0.0801 normalized occupancy.
CAAGCGCG showed a binding signal of 0.0759 normalized occupancy.
With CCCCCACG the binding signal was 0.0958 normalized occupancy.
ATCCACGC gave a binding signal of 0.109 normalized occupancy.
In the case of GAGGCAGA, the binding signal was 0.0719 normalized occupancy.
In the case of GAGCATGA, the binding signal was 0.0963 normalized occupancy.
Sequence AAGTGATG has a binding signal of 0.0756 normalized occupancy.
AATACACG showed a binding signal of 0.0912 normalized occupancy.
With CACACGAA the binding signal was 0.0853 normalized occupancy.
Work on CATGTTGC yielded a binding signal of 0.0999 normalized occupancy.
CATGTGTA gave a binding signal of 0.131 normalized occupancy.
CTGCTCTC showed a binding signal of 0.0736 normalized occupancy.
In the case of CACACGAC, the binding signal was 0.0877 normalized occupancy.
Sequence ATCCACAT has a binding signal of 0.0977 normalized occupancy.
Work on AAAACGTG yielded a binding signal of 0.122 normalized occupancy.
AGACACAT gave a binding signal of 0.0849 normalized occupancy.
CTTCGCTA was tested, and the binding signal was 0.0727 normalized occupancy.
ATCATGAG gave a binding signal of 0.09 normalized occupancy.
Work on CTAATATA yielded a binding signal of 0.0824 normalized occupancy.
In the case of CAGCAGAG, the binding signal was 0.0727 normalized occupancy.
AGCACGAG was tested, and the binding signal was 0.0964 normalized occupancy.
ACATGACG was tested, and the binding signal was 0.0854 normalized occupancy.
Work on GAGTTGCC yielded a binding signal of 0.0729 normalized occupancy.
Work on CTGCGTGA yielded a binding signal of 0.0818 normalized occupancy.
CATACACG was tested, and the binding signal was 0.097 normalized occupancy.
In the case of AGTATGTC, the binding signal was 0.0803 normalized occupancy.
For GAACGCGA, the binding signal was 0.0778 normalized occupancy.
AGTGCTCA gave a binding signal of 0.0761 normalized occupancy.
In the case of AATGTTAC, the binding signal was 0.0779 normalized occupancy.
ATAACGTC showed a binding signal of 0.0773 normalized occupancy.
With CACGGGGA the binding signal was 0.0894 normalized occupancy.
Sequence AATATGAC has a binding signal of 0.0855 normalized occupancy.
With CTATGCCA the binding signal was 0.0777 normalized occupancy.
ATCGTGTC gave a binding signal of 0.0864 normalized occupancy.
AATTTTCT showed a binding signal of 0.0797 normalized occupancy.
With CATCTCAA the binding signal was 0.0793 normalized occupancy.
In the case of TAGGAAAA, the binding signal was 0.0729 normalized occupancy.
Work on CGCACGCA yielded a binding signal of 0.0894 normalized occupancy.

From PMC4242493, “Sequence specificity incompletely defines the genome-wide occupancy of Myc”
